Reference: PubChem BioAssay AID651558 (National Center for Advancing Translational Sciences (NCATS), 2012)
Among all 1,200 compounds or so, about 480 (40%) were called active. About 29% were inconclusive and are not listed. Some of the results follow. A number with no mark means an inactive call. Calls come from the whole dose curve; as a rule, active = well fitted inhibition curve with a large enough effect; inconclusive = small, poorly fitted or top-dose-only effect; inactive = no such curve, though single readings can be large or run the other way.

assay: qHTS Assay to Find Inhibitors of Chronic Active B-Cell Receptor Signaling: Hit Validation in Primary Screen; conditions: ABC-DLBCL IkB-luc/CBR ratio luminescence, 4 h; series mostly up to 46.1 µM; activity change, negative = inhibition: at the top concentration; note: nearly all actives have a fitted effect of over 75% in size
In short: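 Concentration series (3 nM to 46 uM) tested on TMD8 cells induced with doxycycline for 4 h. Filter-corrected green (IkBa fusion) over red (unfused) luciferase signal; Data were normalised to 10 uM MG-132 and untreated cell wells.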
% is set by controls: 0 for no effect and ±100 for the full control effect; potency is the fitted concentration of half-maximal effect.

| SMILES | activity change, negative = inhibition | Potency |
| --- | --- | --- |
| CCOC(=O)c1cnc(Nc2nc3ccccc3o2)nc1CSC(=S)N1CCCCC1 | -3.65% |  |
| COc1ccc(/C(C)=N/Nc2ncc(Cl)cc2Cl)c(O)c1 | -7.99% |  |
| O=C(CN1CCC(NC(=O)Nc2ccc(F)cc2)CC1)Nc1ccccc1[N+](=O)[O-] | -17.7% |  |
| COc1ccc(NC(=O)/C(C#N)=C\c2cc(C)n(-c3ccc4c(c3)OCO4)c2C)cc1 |  | 2.31 µM (active) |
| COc1ccc(/C=N/NC(=O)CCn2cnc(-c3ccccc3)c2-c2ccccc2)cc1OC |  | 16.4 µM (active) |
| CCC1=Nc2cc(C(=O)NCc3ccco3)ccc2Sc2ccccc21 |  | 20.6 µM (active) |
| CN1CCN(Cc2cc(COCc3ccccc3)c3cccnc3c2O)CC1 | -1.6% |  |
| COc1ccccc1C1CC(=O)Nc2cc3c(cc21)OCCO3 (stereo not given) |  | 16.4 µM (active) |
| CCOC(=S)SCC(=O)Nc1nc(-c2ccc(Br)cc2)cs1 |  | 3.66 µM (active) |
| CCCC(=O)Nc1ccc(C(=O)N/N=C/c2cccnc2)cc1 | -1.77% |  |
| COc1cc(-c2noc(C)c2C#Cc2ccsc2)cc(OC)c1OC |  | 8.2 µM (active) |
| COc1cc(/C=C\C(=O)OCn2nnc3ccccc3c2=O)cc(OC)c1OC | 109% |  |
| C[C@H](Cc1ccccc1)Nc1ncnc2c1ncn2[C@@H]1O[C@H](CO)[C@@H](O)[C@H]1O |  | 0.184 µM (active) |
| S=c1nc2ccccc2c2nc(-c3ccccc3Cl)[nH]n12 | 44.2% |  |
| CC(=O)c1ccsc1-c1c(C)cc2oc(=O)cc(-c3ccccc3)c2c1C | -17.2% |  |
| Oc1ccc(Nc2nc(-c3cccnc3)cs2)cc1 |  | 16.4 µM (active) |
| Cc1[nH]n(C(N)=S)c(=O)c1N=Nc1cccc(Cl)c1 | -15.4% |  |
| CCOC(=O)C(NCc1ccccc1)(NC(=O)c1ccccc1)C(F)(F)F (stereo not given) | -4.33% |  |
| O=C(Oc1c(CN2CCOCC2)cc(Cl)c2cccnc12)c1ccc(F)cc1 | -3.49% |  |
| COc1cccc(/C=N/NC(=O)c2[nH]nc3c2CCc2ccccc2-3)c1O |  | 20.6 µM (active) |
| Cc1ccc(CNC(=O)Cc2ccc(-n3c(=O)[nH]c4ccsc4c3=O)cc2)cc1 |  | 4.11 µM (active) |
| CC(=O)N1CC(=O)N=C1SCC(=O)Nc1nc(C)c(-c2ccccc2)s1 |  | 23.1 µM (active) |
| Cc1[nH]n(C(N)=S)c(=O)c1N=Nc1ccc([N+](=O)[O-])cc1Cl | 65.2% |  |
| CC(C)COc1ccc(C(=O)Nc2cc(S(=O)(=O)N3CCOCC3)ccc2N2CCCC2)cc1 | -6.48% |  |
| COC(=O)c1ccc(Oc2cc(C)nc(-n3nc(C)cc3C)n2)cc1 |  | 3.26 µM (active) |

| SMILES | activity change, negative = inhibition | Potency |
| --- | --- | --- |
| COc1cc(C(=O)N2CCN(c3cc(Cl)ccc3Cl)CC2)cc(OC)c1OC |  | 1.16 µM (active) |
| CCOC(=O)c1c(C)[nH]c(C(=O)N/N=C/c2ccc(Br)cc2)c1C |  | 0.92 µM (active) |
| CCOc1ccccc1CNS(=O)(=O)c1ccc(-c2cnc(C3CC3)o2)cc1 |  | 7.31 µM (active) |
| CCCSc1nc(C)c(C(C)=O)cc1C#N |  | 16.4 µM (active) |
| COc1cccc(CN2c3ccc(Br)cc3C(=O)CS2(=O)=O)c1 | 6.37% |  |
| COc1ccc(-c2csc(C3=C(O)CN(CCCN4CCCC4=O)C3=N)n2)cc1OC |  | 18.4 µM (active) |
| Cc1onc(-c2ccccc2)c1-c1nc2cc(Cl)ccc2c(=O)o1 |  | 2.31 µM (active) |
| CCN(CC)S(=O)(=O)c1ccc(C(=O)NCCSc2c[nH]c3ccccc23)cc1 | -21.6% |  |
| COc1cccc(N2CC(O)=C(c3nc4ccccc4s3)C2=N)c1 |  | 23.1 µM (active) |
| CCCn1nnc(NC(=S)NC(=O)c2ccc(-c3ccc(Br)cc3)o2)n1 | -9.53% |  |
| O=[N+]([O-])c1cc(F)c2cccnc2c1O | -3.02% |  |
| Oc1ccc(NCc2cccc(OCc3ccccc3)c2)cc1 | -5.22% |  |
| COc1ccc2c(c1)sc1nc(-c3ccccc3)cn12 |  | 3.26 µM (active) |
| S=C(Nc1ccccc1)Nc1nccs1 | -19.7% |  |
| CC(/C=N/NC(=O)c1n[nH]c2c1CCC2)=C\c1ccccc1 |  | 0.58 µM (active) |
| CCOc1ccc2c(c1)C(C)=CC(C)(C)N2S(=O)(=O)c1ccc(C)cc1 |  | 3.26 µM (active) |
| COc1cc(C(=O)c2cocc2C(=O)c2ccc3c(c2)OCO3)cc(OC)c1OC |  | 14.6 µM (active) |
| COc1ccccc1CNC(=O)CSc1ccc(C)cc1 | -23.7% |  |
| CCC(=O)Nc1nonc1-c1nc2ccccc2n1Cc1cccc2ccccc12 |  | 2.91 µM (active) |
| O=C(N/N=C/c1cccs1)c1cc(-c2ccncc2)nc2ccccc12 |  | 2.59 µM (active) |
| COc1ccc(C(=O)NN(C)c2nc(C(F)(F)F)nc3ccccc23)cc1 |  | 0.291 µM (active) |
| O=C(Oc1c(CN2CCOCC2)cc(Cl)c2cccnc12)c1ccccc1F | -6.62% |  |
| COc1ccc(/C=N/NC(=O)c2[nH]c3ccc(Br)cc3c2-c2ccccc2)cc1 |  | 0.231 µM (active) |
| Cc1ccc(C(=O)Nc2nc(C)c(C(=O)Nc3ccc4c(c3)CCC4)s2)cc1 |  | 4.61 µM (active) |
| CCOC(=O)c1cnc(Nc2nc3ccccc3o2)nc1CSC(=S)N(CC)CC | -0.925% |  |

| SMILES | activity change, negative = inhibition | Potency |
| --- | --- | --- |
| O=C(O)CCCN1C(=O)/C(=C\c2ccccc2OCc2ccccc2)SC1=S |  | 7.31 µM (active) |
| COc1ccccc1-n1cnc2cc(NCc3cccs3)ccc21 |  | 16.4 µM (active) |
| CCc1cc2c(=O)[nH]c(-c3ccccn3)nc2s1 |  | 14.6 µM (active) |
| Cc1ccccc1C(=O)Oc1ccc2ccc(O)cc2c1 | -6.71% |  |
| COc1ccc(CN2C[C@H]3CCCN3c3cc(Br)ccc3S2(=O)=O)cc1 |  | 6.51 µM (active) |
| OCC1OC(n2cnc3c(NC4CCCCC4)ncnc32)C(O)C1O (stereo not given) |  | 1.46 µM (active) |
| CCOC(=O)C(C)N1C(=O)S/C(=C/c2ccc3c(c2)n(C)c(=O)n3C)C1=O (stereo not given) |  | 18.4 µM (active) |
| COc1cc(OC)cc(C(=O)N2CC(=O)Nc3ccccc32)c1 |  | 14.6 µM (active) |
| COc1ccc(C2=Nn3c(nnc3-c3ccc(OC)cc3)SC2)cc1 |  | 14.6 µM (active) |
| Cc1ccc(S(=O)(=O)Nc2cccc3ncccc23)s1 |  | 4.61 µM (active) |
| COc1ccc(OC)c(C2CC(=O)Nc3n[nH]c(-c4ccccc4)c32)c1 (stereo not given) | 110% |  |
| CNCc1ccccc1Sc1ccc(O)c(O)c1 |  | 23.1 µM (active) |
| COc1ccc([C@H]2CC(=O)C=C(c3ccc(OC)cc3OC)C2)cc1 |  | 16.4 µM (active) |
| O=C(CSc1cccc[n+]1[O-])c1ccc(Cl)cc1 | -3.23% |  |
| Clc1ccc2nc(-c3ccccc3)nc(C(Cl)Cl)c2c1 |  | 4.61 µM (active) |
| Cc1ccc(Cl)cc1NC(=S)N/N=C/c1cccc2ccccc12 | 94.8% |  |
| C=CCNC(=S)N/N=C/c1ccc(C)s1 | -9.11% |  |
| CCc1ccc(/C=N/NC(=O)c2cc(C3CC3)nc3ccccc23)s1 |  | 16.4 µM (active) |
| COC(=O)c1cnc(Oc2ccc(NC(=O)NC(=O)c3c(OC)cccc3OC)cc2)cc1C(F)(F)F |  | 1.84 µM (active) |
| C[C@@H]1C[C@H]2[C@@H]3C[C@H](F)C4=CC(=O)C=C[C@]4(C)[C@@]3(F)[C@@H](O)C[C@]2(C)[C@@]1(O)C(=O)CO | -15.3% |  |
| COc1ccccc1-c1nnc2sc(-c3ccc(N(C)C)cc3)nn12 |  | 1.16 µM (active) |
| COc1ccc(/C(C)=N/Nc2nc3ccccc3nc2C)cc1OC | -8.71% |  |
| COc1ccc(CNC(=O)COc2ccc(C(=O)c3ccc(F)cc3)cc2)cc1 |  | 3.26 µM (active) |
| CCN(CC)c1ccc(Nc2cc3n(c(=O)n2)CCc2cc(OC)c(OC)cc2-3)cc1 | -4.57% |  |
| Cc1[nH]n(C(N)=S)c(=O)c1N=Nc1ccc2ccccc2c1 | -7.55% |  |

| SMILES | activity change, negative = inhibition | Potency |
| --- | --- | --- |
| CCN1C(=O)c2cccc3c(S(=O)(=O)Nc4ccccc4O)ccc1c23 | 94.3% |  |
| Cc1cccc(C)c1OCC(=O)N/N=C/C=C/c1ccco1 | -9.1% |  |
| COc1cccc(N2CCN(C(=O)c3ccc(CS(=O)c4ccccc4Cl)o3)CC2)c1 (stereo not given) |  | 1.84 µM (active) |
| COc1cc(/C=C/c2ccc3cccc(O)c3n2)c(Br)cc1O |  | 18.4 µM (active) |
| CCN1C(=O)c2cccc3c(S(=O)(=O)Nc4nc(C)cs4)ccc1c23 |  | 3.66 µM (active) |
| CCCCNC(=S)NNC(=O)CCn1nc(C)c(Br)c1C | -4.91% |  |
| CCOc1ccc2nc(N3C(=O)CNC3=S)sc2c1 | 58.1% |  |
| N#CC(C#N)=C(N)CSc1cccc[n+]1[O-] | -7.23% |  |
| O=C(Cc1ccc(-c2ccccc2)cc1)NCc1ccccc1 |  | 0.517 µM (active) |
| COc1cc(C(=O)NC2CCN(Cc3nnnn3Cc3ccc(F)cc3)CC2)cc(OC)c1OC | -15.1% |  |
| Cc1ccnc(NC(=O)c2cccc(S(=O)(=O)Nc3ccc(C)cc3C)c2)c1 | 5.49% |  |
| CCOc1ccccc1N=NC1C(=O)N(C(N)=S)N=C1C (stereo not given) | 24.5% |  |
| COc1ccccc1N1CCN(C(=O)C2c3ccccc3Oc3ccccc32)CC1 |  | 16.4 µM (active) |
| CC1=C/C(=N\NC(=S)NCc2ccccc2)CC1 | -7.8% |  |
| C(=N\Nc1nc2ccccc2[nH]1)/C1CCCCC1 | 2.77% |  |
| Oc1ccc(CNc2ccccc2F)c2cccnc12 | 0.438% |  |
| COc1ccc(OCC(O)CN2CCN(c3ccccc3)CC2)cc1 (stereo not given) | -11.5% |  |
| Cc1ccc(-c2ccccc2NC(=O)CS(=O)CC(=O)Nc2ccc(C)c(Cl)c2)o1 (stereo not given) | -5.18% |  |
| CCOC(=O)/C=C/C(=O)OCC(=O)Nc1ccc(OC)c(Cl)c1 | -7.12% |  |
| CCOC(=O)C1=C(C)c2ccccc2N(C(=O)OC)C1(C)C(=O)OCC (stereo not given) | 0.93% |  |
| Cc1csc(NC(=S)Nc2cccc(Cl)c2)n1 | -5.57% |  |
| COc1ccc(Nc2cc3n(c(=O)n2)CCc2cc(OC)c(OC)cc2-3)c(C)c1 |  | 5.17 µM (active) |
| CCOC(=O)c1ccc(NC(=O)Nc2ccon2)cc1 |  | 2.31 µM (active) |
| COc1ccc(S(=O)(=O)Nc2cc3c(C(C)=O)c(C)oc3c3ccccc23)cc1 |  | 2.06 µM (active) |
| COc1ccc(-c2c(C)nn3c(N)c(C#N)cnc23)cc1OC |  | 20.6 µM (active) |
